# According to PubChem BioAssay (NCI):
# Where “and” joins values, the source holds several entries; their conditions need not be identical. Equal values may be shown once. About 83,000 compounds went through this panel and 20% of them were active in at least one assay; those are over-represented in the sample as a whole.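 48-hour exposure, single concentration, 96-well plates; percent growth endpoint where 0 means no net growth. Active: below 10.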 Calls of active or inactive are those of the source.
# System: OVCAR-8 ovarian
# Assay: NCI-60 one-dose screen, 48 h (100 = growth as untreated, 0 = no growth, -100 = all killed)
# Conditions: 10 µM unless noted
row,Structure (SMILES),growth
1,N#CC1=C(c2cccs2)Nc2c(c(-c3ccccc3)nn2-c2ccccc2)C12C(=O)Nc1ccccc12 (configuration not stated),24.2% (inactive)
2,O=C1CC(c2ccc(I)cc2)OC2C=Cc3ccccc3C12 (configuration not stated),104% (inactive)
3,COc1ccc([C@H]2C(C(=O)c3ccc(Cl)cc3)C3(N[C@@H]2c2ccccc2)C(=O)Nc2ccccc23)cc1 (some centres not stated),32.7% (inactive)
4,COc1ccc2c(c1)N=c1c-2cc2c(O)[nH]c(=S)n2c1=O,53.2% (inactive)
5,CS(=O)(=O)Nc1cc(-c2ccc3ncnc(N4CCc5cc(F)c(Cl)cc54)c3c2)cnc1Cl,13.3% (inactive)
6,COc1cc(NC(=O)C(C)C)ccc1C(=O)NC(=S)Nc1ccc(S(N)(=O)=O)cc1,79.3% (inactive)
7,CC1=C(C(=O)OC(C)C)C(c2ccc(O)cc2)NC(=O)N1 (configuration not stated),108% (inactive)
8,COc1cccc(/C=C/c2nc3ccccc3c(=O)n2CC(=O)Nc2ccccc2)c1,21.9% (inactive)
9,COC(=O)c1c(C(=O)OC)c2ccc3c4ccccc4ccc3n2c1C(=O)OC,107% (inactive)
10,CCCCCCCCc1cccc(CC(=O)Nc2ccc(C)cc2C(=O)O)c1,45.6% [25 µM] (inactive)
11,O=C(c1cc2cc(OCCCN3CCC3)ccc2[nH]1)N1C[C@@H](CCl)c2c1cc(OCc1ccccc1)c1ccccc21,-37.6% (active)
12,CC(C)(C)OC(=O)N1CCC2(CC1)Oc1ccccc1[C@H]1CC(c3ccc(Br)cc3)=NN12,83.3% (inactive)
13,COc1ccc(NC2=C(I)C(=O)C(C)=C(C)C2=O)cc1,-19.2% (active)
14,CC[C@]12C=CCN3CC[C@@]4(c5ccc(OC)cc5N(C)[C@H]4[C@@](O)(C(=O)OC)[C@@H]1OC(=O)CCCC[P+](c1ccc(F)cc1)(c1ccc(F)cc1)c1ccc(F)cc1)[C@@H]32,20% (inactive)
15,FC(F)(F)c1cc2c(Cl)ncnc2n1CCN1CCCCC1,14.8% (inactive)
16,O=C(CSc1nnc(-c2ccc(-c3nc4ccc(Cl)cc4[nH]3)cc2)o1)Nc1ccccc1,-44.3% (active)

row,Structure (SMILES),growth
1,Cc1cccc(NCC(=O)N2CCN(c3ncnc4c3cnn4-c3ccccc3)CC2)c1,65.2% (inactive)
2,CS(=O)(=O)c1ccc(-n2nc(C(=O)NCc3ccccc3)cc2-c2ccc(Cl)cc2)cc1,89.9% (inactive)
3,CS(=O)(=O)Nc1cccc(-n2c(COc3ccc(OC(F)(F)F)cc3)nc3ccccc32)c1,93.1% (inactive) and 110% (inactive)
4,O=C(CSc1nc2sc3c(c2c(=O)n1-c1ccc(Cl)cc1)CCCC3)NNC(=O)c1ccc(Br)cc1,34.3% (inactive)
5,O=C(c1ccc(Cl)cc1)C1[C@H](c2ccccc2Cl)[C@@H](c2ccccc2)NC12C(=O)Nc1ccccc12 (some centres not stated),-31% (active)
6,O=C1NC(=NC23CC4CC(CC(C4)C2)C3)N/C1=C\c1ccc2ncccc2c1,5.28% (active)
7,N#CC1=C(c2ccco2)Nc2c(c(-c3ccccc3)nn2-c2ccccc2)C12C(=O)Nc1ccc(Cl)cc12 (configuration not stated),-29.1% (active)
8,O=C(c1ccc(O)cc1)C1[C@H](c2ccccc2Br)[C@@H](c2ccccc2)NC12C(=O)Nc1ccccc12 (some centres not stated),30.2% (inactive)
9,c1ccc(CSc2nnc(-c3ccc4nc(-c5ccccc5)[nH]c4c3)o2)cc1,-23.2% (active)
10,O=C(CSc1nnc(-c2ccc(-c3nc4ccccc4[nH]3)cc2)o1)Nc1ccccc1,31.5% (inactive)
11,CCCCCCCCCCCCCCCCCC(=O)Nc1ccc(OC)cc1,112% (inactive)
12,Nc1nn2c(-c3cc4ccccc4oc3=O)ccnc2c1N=Nc1ccccc1,42.2% (inactive)
13,O=C1NC(=S)/C(=C/c2cn(-c3ccccc3)nc2-c2ccccc2)S1,31.7% (inactive)
14,CC(Nc1ncnc2ccc(-c3ccc4oc(N)nc4c3)cc12)c1ccccc1 (configuration not stated),-40.7% (active)
15,O=C(N/N=C/c1ccsc1)c1[nH]c2ccc(Br)cc2c1-c1ccccc1,-49.4% (active)

# System: OVCAR-5 ovarian
# Assay: as above
# Conditions: 1 µM
row,Structure (SMILES),growth
1,CC/C(=C(\c1ccc(O)cc1)c1ccc(OCCN(C)C(=O)COCCNC(=O)Cc2ccc3c(c2)CN([C@@H]2CCC(=O)NC2=O)C3=O)cc1)c1ccccc1,94.7% (inactive)
2,CC/C(=C(\c1ccc(O)cc1)c1ccc(OCCN(C)C(=O)CCOCCNC(=O)c2ccc3c(c2)CN([C@@H]2CCC(=O)NC2=O)C3=O)cc1)c1ccccc1,93.4% (inactive)
3,CC/C(=C(/c1ccc(O)cc1)c1ccc(OCCN(C)C(=O)CCOCCNC(=O)Cc2ccc3c(c2)CN([C@@H]2CCC(=O)NC2=O)C3=O)cc1)c1ccccc1,97.5% (inactive)
4,CC/C(=C(/c1ccc(O)cc1)c1ccc(OCCN(C)C(=O)COCCOCCNC(=O)c2ccc3c(c2)CN([C@@H]2CCC(=O)NC2=O)C3=O)cc1)c1ccccc1,96% (inactive)
5,CC/C(=C(\c1ccc(O)cc1)c1ccc(OCCNC)cc1)c1ccccc1,97.8% (inactive)
6,CC/C(=C(/c1ccc(O)cc1)c1ccc(OCCN(C)C(=O)COCCOCCNC(=O)Cc2ccc3c(c2)CN([C@@H]2CCC(=O)NC2=O)C3=O)cc1)c1ccccc1,95.3% (inactive)
